Bioassay records as filed in PubChem.
dFosB act: mouse delta FosB homodimer activation; purified delta FosB, TAMRA-CDK5 oligo fluorescence polarization; percent of positive-control signal above neutral wells; P13346; AID 493131; activation, % at 25 µM; 340,000 compounds, 0.99% hits;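 active = mean activation above about 17%, with every replicate also reaching it, limit read from the data, passing the limit was not always enough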
Target sequence (P13346 whole entry, looked up): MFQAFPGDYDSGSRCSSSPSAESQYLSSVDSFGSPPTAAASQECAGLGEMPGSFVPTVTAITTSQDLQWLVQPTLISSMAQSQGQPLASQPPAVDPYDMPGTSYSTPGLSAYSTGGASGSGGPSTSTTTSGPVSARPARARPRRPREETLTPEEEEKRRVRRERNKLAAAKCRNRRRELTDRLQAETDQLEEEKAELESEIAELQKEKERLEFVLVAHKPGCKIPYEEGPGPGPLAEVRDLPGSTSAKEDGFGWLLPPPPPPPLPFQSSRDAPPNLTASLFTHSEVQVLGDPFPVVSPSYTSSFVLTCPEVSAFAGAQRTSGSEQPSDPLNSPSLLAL
MPTP inh: blocks calcium-induced mitochondrial swelling; isolated mouse mitochondria, Ca2+ swelling absorbance, 30 min; inhibition, % at 10 µM; 360,000 compounds, 1.4% hits; AID 602449;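 active = inhibition of 50% or more, scaled per plate between neutral and stimulator controls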
HSF1 inhib: HSF1 inhibition | AID 2098 | NIH3T3-HGL HSE-luciferase, MG132-induced, luminescence 8 h; active compounds read low | activity change, negative = inhibition, % at 7.5 µM (by protocol) | 300,000 compounds, 0.77% hits;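 active = more than half of replicate wells show activity change below -50%, luminescence cut by over half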;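 also: luciferase reports HSF-1 transcriptional activity via heat shock element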
HSF1 activator: increases HSF-1 driven luciferase reporter signal | activation, % at 9 µM | AID 504408 | 300,000 compounds, 1.7% hits | NIH3T3-HGL HSF-1 luciferase reporter, MG132, 8 h; 100% = twice DMSO control signal;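 active = mean replicate activation of at least 50% with a set share of replicates each reaching 50%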
Platelet DG rel: platelet dense granule release activity; 300,000 compounds, 0.22% hits; inhibition, %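 (compounds screened at 7.5 µM in platelet-rich plasma)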; human platelet-rich plasma, SFLLRN dense granule ATP release, luminescence;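 active = mean replicate score, as percent of positive control, at or above 50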
HSP90 inh: HSP90 refolding inhibition in rabbit reticulocyte lysate. luciferase refolding luminescence, 3 h. inhibition, % at 5.6 µM. 290,000 compounds, 0.91% hits;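 active = inhibition above the screen-wide mean plus 3 SD, computed separately per campaign, cut at about 16% in these data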;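 also: inhibitors lower the luminescence because luciferase stays unfolded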
MPTP counter: mitochondrial membrane potential, counter-screen. shares compounds with MPTP inh. isolated mitochondria, Rhodamine 123 fluorescence. inhibition, % at 10 µM. 5,000 compounds, 78% hits. AID 624504; in the data active = inhibition above about 22%
MPTP swell DR: dose response confirmation of mitochondrial permeability transition pore inhibitors | shares compounds with MPTP inh | isolated mitochondria swelling, absorbance | IC50, µM | 780 compounds, 58% hits | AID 651561; in the data active = IC50 below about 20 µM
MPTP cs DR: MPTP inhibitor counter-screen activity, dose response; IC50, µM; 780 compounds, 49% hits; shares compounds with MPTP inh; AID 651564; isolated mitochondria counterscreen, fluorescence read-out; in the data active = IC50 below about 80 µM
Numbers stand for hits; 0 = inactive; ? = inconclusive; - = no result shown. Only some compounds are listed: those with a hit (about 4.9% of all), similar ones and a draw of the others.

SMILES | dFosB act | MPTP inh | HSF1 inhib | HSF1 activator | Platelet DG rel | HSP90 inh | MPTP counter | others
O=C(c1ccc(N2C(=O)CCC2=O)cc1)N1CCCSC1=Nc1ccccc1 | - | 0 | - | - | - | - | -
CCOC(=O)c1c(C)[nH]c(C(=O)N/N=C\c2ccccc2O)c1C | 0 | 69 | 0 | 0 | 0 | 0 | 66
Cc1cccc(C)c1NC(=O)Nc1cccs1 | 0 | 0 | 0 | 0 | 0 | 0 | -
CC(=O)c1c(C)[nH]c(C(=O)Nc2ccc(Cl)c(S(=O)(=O)N3CCOCC3)c2)c1C | 0 | 64 | 0 | 0 | 0 | 0 | 80
Cc1cc(CNC(=O)COc2ccccc2F)c2ccccc2n1 | 0 | 0 | 0 | 0 | 0 | 0 | -
O=C(CN1C(=O)/C(=C/c2ccccc2)SC1=S)NC1C=CS(=O)(=O)C1 (stereo unspecified) | 0 | 0 | 0 | 0 | 0 | 0 | -
CC1CCc2c(nc3sc4c(c3c2N)CCCC4)C1 (stereo unspecified) | 0 | 76 | 0 | 0 | 0 | 0 | 84
CN(C)S(=O)(=O)Oc1ccc(C(=O)Nc2cccc(C(F)(F)F)c2)cc1 | 0 | 74 | 0 | 0 | 0 | 0 | 82
CCN1CCN(c2cc(-c3ccccc3)nc3cc(-c4cccc(F)c4)nn23)CC1 | 0 | 99 | 0 | 0 | 0 | 0 | 0 | MPTP swell DR=11;MPTP cs DR=0
CC1CCCC(NC(=S)Nc2cccc(S(=O)(=O)N(C)C)c2)C1C (stereo unspecified) | 0 | 73 | 0 | 0 | 0 | 0 | 92
NC1=NC2(CCCCC2)n2c(nc3ccccc32)N1 | 0 | 0 | 0 | 0 | 0 | 0 | -
CC[n+]1c(/C=C2\Sc3ccccc3N2C)ccc2cccc(C)c21 | 0 | 106 | ? | 0 | 0 | 0 | 100
CC1(C)CC(=O)C(=Cc2cn(CCC#N)nc2-c2ccc(F)cc2)C(=O)C1 | 0 | 63 | 0 | 0 | 0 | 0 | 41
CC(C)(C#CCN1CCCCC1)OCCOC(c1ccccc1)c1ccccc1 | 0 | 77.0 | 0 | 0 | 0 | 0 | 0 | MPTP swell DR=19.9;MPTP cs DR=20.4
COc1ccccc1NC(=O)Cn1c(C)cc(=O)c2cccc(OC)c21 | - | 70 | 0 | 0 | 0 | 0 | 55
CCCCn1c(SCC(=O)NNC(=O)c2ccco2)nnc1-c1ccco1 | 0 | 0 | 0 | 0 | 0 | 0 | -
CCCCCCSc1ccc([C@@H]2[C@@H]3C(=O)N(C)C(=O)[C@@H]3[C@]3(C(=O)OC)CCCCN23)cc1 | 0 | 0 | - | - | - | - | -
CCCCSCCCNC(=O)Nc1ccc(CC)cc1 | 0 | 86 | 0 | 0 | 0 | 0 | 83
Cc1nn(-c2ccccc2)nc1C(=O)Nc1nnc(C(F)(F)F)s1 | 0 | 73 | 0 | 0 | 0 | 0 | 79
CCCCOc1ccc(C(=O)Nc2ccncc2)cc1 | 0 | 101.5 | 0 | 0 | 0 | 0 | 110.7
Cc1sc2nc(C3CC3)nc(SCC(=O)NCc3ccco3)c2c1C | 0 | 0 | 0 | 0 | 0 | 0 | -
CCN(CC(=O)NCc1ccc(Cl)cc1)C(=O)C1CCN(S(=O)(=O)c2ccc(OC)c(OC)c2)CC1 | 0 | 0 | 0 | 0 | 0 | - | -
O=C(COc1ccccc1F)Nc1ccc(S(=O)(=O)N2CCCC2)cc1 | 0 | 0 | - | - | - | - | -
O=C(N/N=C\c1cc(Br)cs1)c1ccncc1 | 0 | 0 | 0 | 0 | 0 | 0 | -
CCOC(=O)N1CCN(S(=O)(=O)c2ccc(C(=O)N(CCCN(C)C)c3nc4c(C)c(C)ccc4s3)cc2)CC1 | 0 | 75 | 0 | 0 | 0 | - | 0 | MPTP swell DR=5.5;MPTP cs DR=0
SMILES | dFosB act | MPTP inh | HSF1 inhib | HSF1 activator | Platelet DG rel | HSP90 inh | MPTP counter | others
CCOC(=O)c1cc(C(=O)OCC)c(=O)[nH]c1N1CCCCC1 | 0 | 0 | 0 | 0 | 0 | 0 | -
CCCCn1c(N)c(N(CC(C)C)C(=O)CSc2ccccc2C)c(=O)[nH]c1=O | 0 | 0 | 0 | 0 | 0 | - | -
Cc1[nH]nc(N=Cc2c(O)n(C)c(=O)n(C)c2=O)c1-c1ccccc1 | - | - | 0 | 0 | 0 | - | -
O=S(=O)(NC1CCCCC1)c1ccc(Cl)nc1 | 0 | 0 | 0 | 0 | 0 | 0 | -
FC(F)Oc1ccc(NC(=S)NNc2ccnc3cc(Cl)ccc23)cc1 | 0 | 101 | ? | 0 | 0 | 0 | 65
C[C@H](O)[C@@H]1CN2CCc3c([nH]c4ccccc34)[C@@H]2C[C@@H]1N(C)C(=O)Nc1ccc(Br)cc1 | - | 83 | - | - | - | - | 104
COc1ccc(NC(=O)CNC(=O)Cn2c(C)cc3ccccc3c2=O)cc1OC | 0 | 70 | 0 | 0 | 0 | 0 | 24
Cc1cc(C(=O)CSc2nnnn2C)c(C)n1Cc1ccco1 | 0 | 0 | 0 | 0 | 0 | 0 | -
Cc1nn(-c2ccc(N3CCOCC3)nn2)c(C)c1CCC(=O)NCc1ccccc1 | 0 | 0 | 0 | 0 | 0 | 0 | -
S=C(Nc1ccc(Cl)cc1)c1nc2ccccc2s1 | 0 | 0 | 0 | 0 | 0 | 0 | -
COc1ccc(NC(=O)Nc2cccs2)cc1Cl | 0 | 74 | 0 | 0 | 0 | 0 | 80
CC(C)(C)c1ccc(S(=O)(=O)N2CCC(N3CCCCC3)CC2)cc1 | 0 | 71 | 0 | 0 | 0 | 0 | 0 | MPTP swell DR=0;MPTP cs DR=27
Cc1ccc(N/N=C(\C#N)C(=O)c2ccsc2)cc1 | 0 | 52 | 0 | 0 | 0 | 0 | 72
O=C(NC[C@@H]1CC[C@@H](Cc2ccc(-c3ccccc3)cc2)O1)Nc1ccc(Br)cc1 | 0 | 60 | - | - | - | - | 96
Cc1ccc(F)cc1NC(=O)CSc1nc(Nc2ccccc2)nc(N2CCOCC2)n1 | 0 | 0 | 0 | 0 | 0 | 0 | -
O=C(COC(=O)c1cc(S(=O)(=O)N2CCCC2)ccc1O)Nc1ccc(SC(F)F)cc1 | 0 | 92 | - | - | - | - | 96
COc1ccc(NC(=S)Nc2ccc3snnc3c2)cc1 | 0 | 73 | 0 | 0 | 0 | 0 | 79
Cc1cc(SCc2cccc([N+](=O)[O-])c2)nc(=O)[nH]1 | 0 | 0 | 0 | 0 | 0 | 0 | -
Cc1ccc2c(c1)c1c(n2CC(O)CNC2CCCCC2)CCCC1 (stereo unspecified) | 0 | 80 | 0 | 0 | 0 | 0 | 0
COc1ccc(CC(=O)Nc2cccc(SC)c2)cc1OC | 0 | 53.9 | 0 | 0 | 0 | 0 | 42.1
Cc1ccccc1-c1cnc(C(O)c2cc(Cl)cc(Cl)c2)[nH]1 (stereo unspecified) | - | 0 | - | - | - | - | -
